About 83,000 compounds went through this panel and 20% of them were active in at least one assay; those are over-represented in the sample as a whole.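 Treatment: one concentration, 48 hours, 96-well format. Scoring: percent growth, with anything below 10 considered active.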 A number with no mark means an inactive call. Calls of active or inactive are those of the source.

The results in this text go back to PubChem BioAssay (NCI).

What all share (test): NCI-60 one-dose screen, 48 h (100 = growth as untreated, 0 = no growth, -100 = all killed)
Holding throughout (conditions): 10 µM unless noted

In assay [1] the test system is HCT-15 colon.
Assay [2] deals with HT29 colon.
For assay [3], the system named is SNB-75 CNS.
For assay [4], the system named is SNB-19 CNS.
The subject of assay [5] is U251 CNS.
In assay [6] the test system is PC-3 prostate.
Assay [7] has as its system SK-MEL-5 melanoma.
Assay [8] has as its system UACC-62 melanoma.
The subject of assay [9] is LOX IMVI melanoma.
The subject of assay [10] is SK-MEL-28 melanoma.

For the compound `O=C(c1ccccc1)C(CN1CCCCC1)c1ccccc1` (stereo not given), the growth in [1] is -22% (active); in [2] it was -13.4% (active); in assay [3], 63.4%; in [4] it was 78.5%; in [5] it was 15.9%; in [6], 49.8%. Further, the growth in [7] was 58.8%; in assay [8], 25.8%; in assay [9] it was -94.9% (active); in assay [10] it was 58.8%.
On to `FC(F)(F)c1ccc(-c2cnc(-c3nn[nH]n3)nc2NC2CCCCCC2)cc1`, for which the growth in assay [1] was 38.7% [50 µM]; in assay [2] it was 66.8% [50 µM]; in assay [3], 93.7% [50 µM]; in [4], 41.3% [50 µM]; in [5], 33.8% [50 µM]; in assay [6], 28.5% [50 µM]. Also, the growth in [7] is 71% [50 µM]; in assay [8] it was 41.6% [50 µM]; in [9] it was 41.6% [50 µM]; in [10] it was 74.1% [50 µM].
For the compound `Cc1ccc2nc(SCC(=O)Nc3ccc(-c4nc5ccccc5s4)c(Cl)c3)[nH]c2c1`, the growth was 101% in assay [1]; 106% in assay [2]; 94.6% in [3]; 102% in [4]; 105% in assay [5]; 107% in [6]. Further, the growth in assay [7] was 102%; in [8], 90.3%; in assay [9], 107%; in assay [10] it was 118%.
`Cc1cc(=O)[nH]c(/C(=N/Nc2ccccc2)C(=O)c2ccc(Cl)cc2)n1`: the growth is 112% in assay [1]; 105% in assay [2]; 128% in [3]; 95.5% in assay [4]; 107% in assay [5]; 92.6% in assay [6]. Besides, the growth in assay [7] was 92.4%; in [8] it was 92%; in assay [9], 98.9%; in assay [10], 110%.
For `COc1ccc2c(=O)c(OC)c(-c3cc(OC)c(OC)c(OC)c3)oc2c1`, the growth in assay [1] was 101%; in assay [2] it was 98.2%; in assay [3], 79.5%; in assay [4], 92.5%; in assay [5] it was 96.1%; in [6] it was 67.7%. In addition, the growth in assay [7] was 75.4%; in [8], 70.5%; in assay [9], 82.7%; in assay [10], 97.4%.
For the compound `Clc1ccc(C2c3ccccc3-c3nccn32)c(Cl)c1` (stereo not given), the growth in [1] was 72.1%; in assay [2], 77.9%; in assay [3] it was 83.1%; in assay [4] it was 88.8%; in assay [5] it was 86.3%; in assay [6], 64.2%. The growth was 47.3% in [7], 73.2% in [8], 76.5% in assay [9] and 112% in [10].
As to `Cc1ccc(-c2csc(N)n2)cc1`, the growth in assay [1] is 99.9%; in assay [2], 93.6%; in assay [3], 93.2%; in assay [4] it was 98.1%; in assay [5], 92.9%; in assay [6], 91.2%. For the same compound, the growth is 97.1% in [7], 99% in assay [8], 101% in assay [9] and 110% in assay [10].
As for `COc1ccc(C(=O)COc2cccc(/C=C3\CSc4ccc(Cl)cc4C3=O)c2)cc1`, the growth in assay [1] was 70.4%; in assay [2], 72.2%; in assay [3], 99.3%; in assay [4] it was 91.3%; in assay [5], 71.1%; in assay [6], 61.9%. In addition, the growth in assay [7] is 67.2%; in assay [8], 71.8%; in assay [9], 33.1%; in [10], 114%.
On to `COc1cc(C2=NN(C=O)C(c3cccc(Nc4ccnc5cc(Cl)ccc45)c3)C2)cc(OC)c1OC` (stereo not given), for which the growth in assay [1] was 52.4%; in assay [2] it was 22%; in [3], 74.3%; in assay [4], 76.2%; in assay [5], 66.8%; in assay [6], 42.7%. For the same compound, the growth was 68.1% in assay [7], 96.4% in assay [8], 54.5% in assay [9] and 90.6% in assay [10].
As for `CCN(CC)CCSc1ncnc2c1cnn2-c1ccc(S(N)(=O)=O)cc1`, the growth is 89% in assay [1]; 85.7% in [2]; 108% in [3]; 107% in [4]; 92.9% in assay [5]; 85.7% in assay [6]. Further, the growth was 79.1% in assay [7], 92.7% in assay [8], 87% in assay [9] and 92.8% in assay [10].
As for `CN(C)c1ncnc2c1ncn2C1CCCCO1` (stereo not given), the growth is 100% in assay [1]; 109% in assay [2]; 86.4% in assay [3]; 97.1% in assay [4]; 108% in assay [5]; 91.3% in assay [6]. The growth was 107% in assay [7], 84.5% in assay [8], 101% in assay [9] and 97.6% in assay [10].
Take `Nc1ccc(N=Nc2ccccc2)cc1[N+](=O)[O-]`: the growth in assay [1] was 68.8%; in assay [2] it was 92%; in [3], 73.3%; in [4] it was 95.3%; in assay [5], 86.7%; in [6], 83.9%. In addition, the growth in assay [7] was 93.1%; in [8], 73%; in assay [9], 77.9%; in assay [10], 119%.
Consider `CCOC(=O)C1C(=O)NC(C(=O)OCC)(C(=O)OCC)C1CC` (stereo not given), for which the growth in assay [1] was 92.8%; in assay [2], 111%; in [3], 107%; in assay [4] it was 105%; in assay [5], 105%; in assay [6], 92.9%. Moreover, the growth in assay [7] was 101%; in [8], 98.1%; in assay [9], 95.6%; in [10], 123%.
Take `O=C1NCCc2c1noc2-c1ccccc1`: the growth was 106% in [1]; 90.5% in assay [2]; 89.7% in [3]; 105% in assay [4]; 98.5% in assay [5]; 94.5% in assay [6]. The growth in assay [7] is 105%; in [8], 104%; in assay [9], 98.7%; in assay [10] it was 111%.
`OCCCc1n(Cc2ccc3ccccc3c2)c2ccccc2[n+]1Cc1ccc2ccccc2c1`: the growth is 86.4% in assay [1]; 6.48% (active) in [2]; 19.8% in assay [3]; 3.3% (active) in assay [4]; 13.6% in assay [5]; 22.9% in assay [6]. In addition, the growth in [7] was -97.8% (active); in [8], -48.2% (active); in assay [9] it was -41.9% (active); in [10], -28% (active).
For the compound `COc1cc(/C=N/OC(=O)Nc2ccccc2)cc(OC)c1OC`, the growth in assay [1] was 112%; in assay [2] it was 104%; in assay [3], 85.2%; in assay [4] it was 105%; in assay [5], 107%; in assay [6], 91.1%. Moreover, the growth in assay [7] is 102%; in assay [8], 90.5%; in [9] it was 90.6%; in assay [10], 104%.
With `CC(=O)Nc1c(Cl)cc2c(c1Cl)Cc1ccccc1-2`, the growth is 99.9% in [1]; 106% in [2]; 94.7% in assay [3]; 101% in [4]; 92.4% in assay [5]; 86.9% in [6]. The growth in [7] was 97.3%; in assay [8] it was 84.8%; in assay [9], 87.9%; in assay [10], 124%.
Regarding `COc1cc(-c2n[nH]nc2-c2ccccn2)cc(OC)c1OC`, the growth is 76.8% in assay [1]; 112% in assay [2]; 88.1% in [3]; 94.8% in assay [4]; 106% in [5]; 82.1% in [6]. Besides, the growth is 102% in assay [7], 87.3% in assay [8], 98.5% in assay [9] and 120% in assay [10].
As for `O=C(O)c1ccc2cccnc2c1O`, the growth in [1] is 7.1% (active); in assay [2], 10.9%; in [3], 23%; in assay [4], 12.7%; in [5] it was 8.23% (active); in [6], 1.21% (active). Moreover, the growth was 0.767% (active) in assay [7], 0.979% (active) in [8], 3.31% (active) in [9] and 44.6% in assay [10].
For `CC(=O)c1ccccc1NC(=O)C(C)(c1ccccc1)c1ccccc1`, the growth in assay [1] was 104%; in assay [2] it was 91.1%; in [3], 81.1%; in assay [4], 97.1%; in assay [5] it was 91.6%; in [6], 66.8%. Besides, the growth in assay [7] is 6.19% (active); in assay [8] it was 70.9%; in assay [9], 81.8%; in assay [10], 111%.
Turning to `C=C(CN1CCc2c([nH]c3ccccc23)C1)c1ccc(C(=O)Nc2ccon2)cc1`, the growth is 104% in assay [1]; 99.2% in assay [2]; 96.6% in assay [3]; 74.4% in [4]; 92% in assay [5]; 73.8% in assay [6]. Besides, the growth in [7] was 88%; in [8], 80%; in assay [9], 83.8%; in [10] it was 97.8%.
In the case of `O=C(COc1cccc(/C=C2\Cc3ccccc3C2=O)c1)c1ccc(Cl)cc1`, the growth is 160% in [1]; 69.6% in assay [2]; 101% in [3]; 96.5% in assay [4]; 125% in assay [5]; 90.3% in [6]. Also, the growth in assay [7] is 89.4%; in assay [8] it was 91.4%; in assay [9] it was 128%; in assay [10], 104%.
Take `O=C1C(=O)/C(=C/c2ccccc2)CCCCCC/C1=C/c1ccccc1`: the growth in [1] was 32.2%; in [2], -25.6% (active); in assay [3], 68%; in assay [4], 67.9%; in [5], 11%; in assay [6], 55.4%. Moreover, the growth was 88.2% in assay [7], 79.6% in assay [8], -73.5% (active) in assay [9] and 94.9% in [10].
Turning to `COc1ccc(Oc2ccccc2NC(=O)CNC(=O)c2cccc3ccccc23)cc1`, the growth in assay [1] was 17.2% [5 µM]; in [2], 2.75% [5 µM] (active); in assay [3] it was 41.6% [5 µM]; in assay [4], 51.4% [5 µM]; in assay [5], 16.9% [5 µM]; in assay [6], 21.5% [5 µM]. In addition, the growth in [7] is 10.3% [5 µM]; in assay [8], 37.5% [5 µM]; in assay [9] it was 22.3% [5 µM]; in [10] it was 60.6% [5 µM].
For `CC(C)Sc1nc(Cl)c(C#N)c(-c2ccc(F)cc2)n1`, the growth is 87.4% in assay [1]; 103% in assay [2]; 97.3% in assay [3]; 113% in assay [4]; 92.9% in assay [5]; 106% in [6]. Also, the growth in assay [7] is 100%; in [8], 102%; in assay [9], 70.2%; in assay [10] it was 119%.
As to `O=C1C=CC(=O)N1c1ccccn1`, the growth in [1] was 97.7%; in [2], 115%; in [3] it was 89.3%; in assay [4], 96.6%; in assay [5], 110%; in [6] it was 99.4%. Besides, the growth in assay [7] was 111%; in [8], 95%; in assay [9] it was 93.6%; in assay [10] it was 115%.
